Compound activity from PubChem.
ERAP1 HTS inh – ERAP1 (human) enzyme inhibition; Q9NZ08; recombinant ERAP1, Leu-AMC fluorescence, 60 min; inhibition, % at 10.7 µM; 340,000 tested, 0.15% active; AID 652197;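 active = mean replicate inhibition of at least 30%, or all replicates individually reaching that 30% level; inactive = mean below 30% and not every replicate reaching it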
GSIS activator – GLuc luminescence reporter in INS-1E cells, primary screen for activators of glucose-dependent secretion of insulin. 370,000 tested, 0.61% active. activation, % at 16.6 µM. INS-1E GLuc reporter insulin secretion, 2-3 h. AID 743287;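 active = lowest replicate activation of at least 40%, so every replicate reaches that level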
SIRT5 block – blocks human SIRT5 desuccinylation of peptide. AID 652115. inhibition, % at 15 µM. 330,000 tested, 1.1% active. Purified SirT5, succinyl-peptide AMC, trypsin-coupled fluorescence; in the data active = inhibition above about 15%
FGF22 binding – binders of recombinant human FGF22 by thermal shift; SYPRO orange fluorescence; percent of sucrose octasulfate shift, DMSO zero; activity (Tm shift, normalised), % at 9.99 µM; 340,000 tested, 1.5% active; Q9HCT0;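 active = mean Tm shift, scaled 0 neutral to 100 positive control, at about 1.3% or above, every replicate too, limit read from the data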
Target sequence (Q9HCT0 whole entry, looked up): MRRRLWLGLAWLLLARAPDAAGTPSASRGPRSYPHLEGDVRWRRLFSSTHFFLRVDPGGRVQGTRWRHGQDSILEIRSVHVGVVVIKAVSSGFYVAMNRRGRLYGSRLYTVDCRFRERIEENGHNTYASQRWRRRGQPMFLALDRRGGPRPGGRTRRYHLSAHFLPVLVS
Casp6 inh – inhibitors of human caspase-6; inhibition, % at 12.5 µM; P55212; 350,000 tested, 0.53% active; purified caspase-6, Z-VEID-R110 cleavage fluorescence;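 active = mean inhibition across replicates at least about 35%, with every replicate also reaching that limit, limit read from the data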
Target sequence (P55212 24-179 limits assumed): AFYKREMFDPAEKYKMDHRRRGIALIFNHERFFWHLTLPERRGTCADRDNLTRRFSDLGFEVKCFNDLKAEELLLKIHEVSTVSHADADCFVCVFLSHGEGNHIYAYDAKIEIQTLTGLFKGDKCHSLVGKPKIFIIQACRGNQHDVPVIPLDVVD
Target sequence (P55212 194-293 limits assumed): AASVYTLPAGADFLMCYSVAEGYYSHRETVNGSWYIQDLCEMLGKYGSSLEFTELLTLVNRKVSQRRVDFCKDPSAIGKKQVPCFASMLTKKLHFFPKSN
A number is an active result; 0 = inactive; - = not tested or not shown. Most compounds without a hit are left out; they make up all but 3.3% or so of the library.

SMILES	ERAP1 HTS inh	GSIS activator	SIRT5 block	FGF22 binding	Casp6 inh
COc1ccc2cc3cc(C(=O)NCCCN4CCc5ccccc5C4)sc3nc2c1	0	-	19	0	0
COCCCNC(=O)CSc1nc2c(sc(=S)n2-c2cc(Cl)ccc2OC)c(=O)[nH]1	0	-	0	3.0	0
CN(C)CCOc1ccc(/C(=C(/CCCl)c2ccccc2)c2ccccc2)cc1	0	104	0	0	0
COc1ccc(NC(=O)Nc2ccc3c(c2)C(=O)N([C@H](C)CO)C[C@@H](C)[C@@H](CN(C)Cc2ccccc2)OCCCC[C@H](C)O3)cc1	0	0	21	0	0
C[C@H](CO)N1C[C@H](C)[C@@H](CN(C)Cc2ccccc2C(F)(F)F)OCc2ccccc2-c2ccccc2C1=O	0	-	30	0	0
CCOc1ccc(CCNC(=O)COC(=O)c2ccccc2O)cc1OCC	0	0	0	0	0
CCCn1c(N)c(Sc2ccc(C)cc2)c(=O)n(CCC)c1=O	0	0	0	43	0
CCOc1ccc(CCNC(=O)COC(=O)c2ccc(Br)o2)cc1OCC	0	0	0	0	0
COC(=O)C[C@H]1CC[C@H]2[C@H](COc3ccc(NS(=O)(=O)c4ccc(F)cc4)cc3C(=O)N2C)O1	0	0	0	0	0
CCOc1ccccc1C(=O)Nc1cc(C)ccc1NC(=O)c1ccco1	0	0	0	1.7	0
COc1ccc(CC(=O)Nc2ccc(C(=O)NCC(C)C)cc2)cc1	0	0	18	-	0
CC(C)COc1ccc(Br)cc1CNC(C)(C)C	0	51	0	0	0
COc1ccc2cc(-c3[nH]ncc3CN3CCCN(c4ccccc4)CC3)ccc2c1	0	0	0	44	0
CCNC(=O)[C@H]1[C@H](CO)[C@H]2Cn3c(ccc(-c4ccccc4)c3=O)[C@H]2N1Cc1ccccn1	0	0	0	0	0
COCC(=O)N(C)C[C@@H]1Oc2ncc(C#Cc3ccc(OC)cc3)cc2C(=O)N([C@H](C)CO)C[C@H]1C	0	0	0	0	0
COc1ccc(N=C2NC(=O)/C(=C\c3ccco3)S2)cc1	0	0	0	0	0
C[C@H]1CCCCO[C@H](CN(C)C(=O)Nc2cccc3ccccc23)[C@@H](C)CN([C@@H](C)CO)C(=O)c2cc(NS(=O)(=O)c3ccc(F)cc3)ccc2O1	0	0	17	-	0
C[C@@H]1CCCCO[C@@H](CN(C)Cc2ccc(Cl)c(Cl)c2)[C@@H](C)CN([C@H](C)CO)C(=O)c2cc(NC(=O)CCCCCC(=O)Nc3ccccc3N)ccc2O1	0	0	24	0	0
COC(=O)[C@H](CC(C)C)NC(=O)Nc1cccc(Br)c1	0	0	0	0	0
CC(C)c1ccc(N2C(=O)CSC23C(=O)N2CCCc4cccc3c42)cc1 (stereo unspecified)	0	0	18	0	0
C[C@H](CO)N1C[C@H](C)[C@H](CN(C)C(=O)Nc2ccc(C(F)(F)F)cc2)Oc2ccc(N(C)C)cc2C1=O	0	0	0	0	0
N#CCC(=O)Nc1ccc(C(F)(F)F)cc1N1CCOCC1	0	0	0	43.5	0
COc1ccc(S(=O)(=O)N(C)C[C@H]2Oc3c(NS(=O)(=O)c4ccc(C)cc4)cccc3C(=O)N([C@H](C)CO)C[C@@H]2C)cc1	0	0	0	0	0
CCN(CC)C(=N)/C(C#N)=N/Nc1ccccc1	-	0	17	0	0
CCS(=O)(=O)Nc1ccc2c(c1)C(=O)N(C)C[C@@H](OC)[C@@H](C)CN(C(C)=O)[C@H](C)CO2	0	0	0	0	0
SMILES	ERAP1 HTS inh	GSIS activator	SIRT5 block	FGF22 binding	Casp6 inh
CC(C)(C)[S@@](=O)N1Cc2cc(C(=O)N3CCOCC3)nc(-c3cccc(Br)c3)c2[C@H]1CCO	0	0	0	-	0
CO[C@@H]1CN(C)C(=O)c2cc(NC(=O)Nc3ccccc3)ccc2OC[C@H](C)N(CC2CC2)C[C@H]1C	0	0	0	0	-
O=C(N[C@H]1CC[C@H](CCn2cc(-c3ccccc3)nn2)O[C@@H]1CO)c1ccccc1F	0	0	0	0	0
COc1ccc(OC)c(NC(=O)CSc2nnc(CNC(=O)c3cc(OC)c(OC)c(OC)c3)o2)c1	0	0	0	0	0
Cc1ccc(S(=O)(=O)Nc2ccc3c(c2)C(=O)N([C@H](C)CO)C[C@H](C)[C@H](CN(C)S(=O)(=O)c2cccs2)O3)cc1	0	0	0	0	0
COC(=O)CC1=C(C)C(=O)CC2C(C)(C)CCCC12C (stereo unspecified)	0	0	18	0	0
CCOP(=O)(OCC)C(NC(=O)Nc1c(C)cc(C)cc1C)c1ccccc1 (stereo unspecified)	0	0	0	43	0
CCOCCCNC(=O)/C(C#N)=C/c1cc(C)c(O)c(C)c1	0	0	23	43	0
C[C@H]1CN([C@@H](C)CO)C(=O)c2ccccc2-c2ccccc2CO[C@@H]1CN(C)Cc1cccc(C(F)(F)F)c1	0	56	19	0	0
CO[C@H]1CN(C)C(=O)c2ccc(NC(=O)C3CC3)cc2OC[C@@H](C)N(CC2CCOCC2)C[C@H]1C	0	0	0	0	0
COC(=O)C[C@@H]1CC[C@H]2[C@@H](COc3ccc(NC(=O)c4ccc(F)cc4)cc3C(=O)N2C)O1	0	0	0	0	0
C[C@H](CO)N1C[C@H](C)[C@H](CN(C)C(=O)Nc2ccc3c(c2)OCO3)Oc2ccc(NC(=O)Nc3ccc(F)cc3)cc2C1=O	0	0	0	0	0
CC(C(=O)Nc1cc([N+](=O)[O-])ccc1Cl)N1CCN(c2ccccc2)CC1 (stereo unspecified)	0	0	0	0	0
CCN(CC)c1ccc(S(=O)(=O)N2CCOCC2)cc1NC(=O)CN1CCN(Cc2ccccc2)CC1	-	0	29	0	0
CCS(=O)(=O)N[C@H]1C=C[C@@H](CC(=O)NCc2ccc(Cl)cc2)O[C@@H]1CO	0	0	0	0	0
CCN(CC)CCN(CC(=O)N(C1CCCCC1)C1CCCCC1)C(=O)c1cccnc1	0	0	0	44	0
COc1ccc(NC(=O)N[C@@H]2CC[C@H](CCNC(=O)Cc3ccncc3)O[C@@H]2CO)cc1	0	0	0	0	0
Cc1cc(C)c2nc(N(CCCN(C)C)C(=O)c3ccc4c(c3)CCCC4)sc2c1	0	40	0	0	0
C[C@@H]1CCCCO[C@@H](CN(C)Cc2ccc(C(F)(F)F)cc2)[C@@H](C)CN([C@H](C)CO)C(=O)c2cc(NS(=O)(=O)c3ccccc3)ccc2O1	0	0	0	-	0
COc1ccc(S(=O)(=O)N(C)C[C@@H]2OCCCC[C@@H](C)Oc3ccc(NS(=O)(=O)c4ccc(Cl)cc4)cc3C(=O)N([C@H](C)CO)C[C@@H]2C)cc1	0	0	16	0	0
CC(OC(=O)C1CC(=O)N(Cc2ccco2)C1)C(=O)Nc1ccccc1[N+](=O)[O-] (stereo unspecified)	0	0	0	0	0
Cc1nc2ccc(NC(=O)CS(=O)(=O)c3ccc(F)cc3)cc2s1	0	0	0	0	0
Cc1noc(C)c1S(=O)(=O)N(C)C[C@@H]1OCCCC[C@@H](C)Oc2ccc(NS(=O)(=O)c3cccs3)cc2C(=O)N([C@@H](C)CO)C[C@H]1C	0	0	0	0	0
COc1ccccc1NC(=O)COC(=O)CN1C(=O)C(=O)c2ccccc21	0	0	0	0	0
CNC(=O)/C(C#N)=C/c1ccc(-c2ccc(Cl)cc2)o1	0	0	0	1.5	-
COc1ccc2c3c(n(C)c2c1)[C@@H](CO)N(C(=O)C1CCC1)CC31CN(C(=O)Nc2cccc(F)c2)C1	0	0	0	0	0
